Source: the supplement of paper PMC13380429
Unmarked numbers belong to inactive results.

Tested on: Vero E6 infected with SARS-CoV-2
Test: inhibition of SARS-CoV-2 cytopathic effect; higher = more antiviral protection, active = above 15
Conditions: 48 h

SMILES: CCCC[N+]1(C)[C@@H]2C[C@@H](OC(=O)[C@H](CO)c3ccccc3)C[C@H]1[C@@H]1O[C@@H]12 (stereo not given in full) [butylscopolamine-bromide]
- inhibition of SARS-CoV-2 cytopathic effect (1 nM): -2.47%
- inhibition of SARS-CoV-2 cytopathic effect (8.33 nM): -2.18%
- inhibition of SARS-CoV-2 cytopathic effect (100 nM): -2.19%
- inhibition of SARS-CoV-2 cytopathic effect (833.33 nM): 0.56%
- inhibition of SARS-CoV-2 cytopathic effect (10000 nM): -1.1%

SMILES: CC(C)=CCC[C@](C)(O[C@@H]1O[C@H](CO)[C@@H](O)[C@H](O)[C@H]1O)[C@H]1CC[C@]2(C)[C@@H]1[C@H](O)C[C@@H]1[C@@]3(C)CC[C@H](O)C(C)(C)[C@@H]3CC[C@]12C [ginsenoside-C-K]
- inhibition of SARS-CoV-2 cytopathic effect (1 nM): 3.53%
- inhibition of SARS-CoV-2 cytopathic effect (8.33 nM): 3.09%
- inhibition of SARS-CoV-2 cytopathic effect (100 nM): 3.64%
- inhibition of SARS-CoV-2 cytopathic effect (833.33 nM): -0.21%
- inhibition of SARS-CoV-2 cytopathic effect (10000 nM): 2.52%

SMILES: COc1ccc(NS(=O)(=O)c2ccc(/N=N/c3ccc(O)c(C(=O)O)c3)cc2)nn1 [salazodine]
- inhibition of SARS-CoV-2 cytopathic effect (1 nM): 0.92%
- inhibition of SARS-CoV-2 cytopathic effect (8.33 nM): 3.48%
- inhibition of SARS-CoV-2 cytopathic effect (100 nM): 1.53%
- inhibition of SARS-CoV-2 cytopathic effect (833.33 nM): -1.71%
- inhibition of SARS-CoV-2 cytopathic effect (10000 nM): -1.01%

SMILES: CC(C)OC(=O)C1=CN(C(=O)c2ccc(F)c(F)c2)CC(C)(C)c2c1[nH]c1ccccc21
- inhibition of SARS-CoV-2 cytopathic effect (1 nM): -2.29%
- inhibition of SARS-CoV-2 cytopathic effect (8.33 nM): -1.15%
- inhibition of SARS-CoV-2 cytopathic effect (100 nM): -3.38%
- inhibition of SARS-CoV-2 cytopathic effect (833.33 nM): -4.11%
- inhibition of SARS-CoV-2 cytopathic effect (10000 nM): -3.87%

SMILES: CC(=O)OC[C@H]1O[C@@H](n2ccc(=O)[nH]c2=O)[C@H](OC(C)=O)[C@@H]1OC(C)=O [uridine-triacetate]
- inhibition of SARS-CoV-2 cytopathic effect (1 nM): -1.68%
- inhibition of SARS-CoV-2 cytopathic effect (8.33 nM): 0.37%
- inhibition of SARS-CoV-2 cytopathic effect (100 nM): 0.84%
- inhibition of SARS-CoV-2 cytopathic effect (833.33 nM): -3.59%
- inhibition of SARS-CoV-2 cytopathic effect (10000 nM): -0.59%

SMILES: CCN(CC)C(=S)SSC(=S)N(CC)CC [disulfiram]
- inhibition of SARS-CoV-2 cytopathic effect (1 nM): 1.63%
- inhibition of SARS-CoV-2 cytopathic effect (8.33 nM): 1.79%
- inhibition of SARS-CoV-2 cytopathic effect (100 nM): 1.68%
- inhibition of SARS-CoV-2 cytopathic effect (833.33 nM): 26.5% (active)
- inhibition of SARS-CoV-2 cytopathic effect (10000 nM): 13.2%

SMILES: N[C@]1(C(=O)O)CC[C@@H](C(=O)O)C1
- inhibition of SARS-CoV-2 cytopathic effect (1 nM): 1.21%
- inhibition of SARS-CoV-2 cytopathic effect (8.33 nM): 2.87%
- inhibition of SARS-CoV-2 cytopathic effect (100 nM): 0.81%
- inhibition of SARS-CoV-2 cytopathic effect (833.33 nM): 1.58%
- inhibition of SARS-CoV-2 cytopathic effect (10000 nM): 1.7%

SMILES: CNCC(=O)O [sarcosine]
- inhibition of SARS-CoV-2 cytopathic effect (1 nM): 0.02%
- inhibition of SARS-CoV-2 cytopathic effect (8.33 nM): 0.73%
- inhibition of SARS-CoV-2 cytopathic effect (100 nM): 0.05%
- inhibition of SARS-CoV-2 cytopathic effect (833.33 nM): 2.03%
- inhibition of SARS-CoV-2 cytopathic effect (10000 nM): 0.53%

SMILES: CS(=O)(=O)c1ccc(-c2nnc(/C=C/c3nnc(-c4ccc(C#N)cc4)o3)n2-c2ccccc2Cl)nc1
- inhibition of SARS-CoV-2 cytopathic effect (1 nM): 0.69%
- inhibition of SARS-CoV-2 cytopathic effect (8.33 nM): 0.31%
- inhibition of SARS-CoV-2 cytopathic effect (100 nM): -0.3%
- inhibition of SARS-CoV-2 cytopathic effect (833.33 nM): -2.5%
- inhibition of SARS-CoV-2 cytopathic effect (10000 nM): 2.17%

SMILES: CC(=O)O[C@@H]1CC[C@@]2(C)[C@@H](CC[C@]3(C)[C@@H]2C(=O)C=C2[C@@H]4[C@@H](C)[C@H](C)CC[C@]4(C)CC[C@]23C)[C@@]1(C)C(=O)O [acetyl-11-keto-beta-boswellic-acid]
- inhibition of SARS-CoV-2 cytopathic effect (1 nM): -1.38%
- inhibition of SARS-CoV-2 cytopathic effect (8.33 nM): -3.19%
- inhibition of SARS-CoV-2 cytopathic effect (100 nM): -1.26%
- inhibition of SARS-CoV-2 cytopathic effect (833.33 nM): -0.71%
- inhibition of SARS-CoV-2 cytopathic effect (10000 nM): -0.995%

SMILES: C/C=C1\[C@H]2C=C(C)C[C@]1(N)c1ccc(=O)[nH]c1C2 [(-)-Huperzine A]
- inhibition of SARS-CoV-2 cytopathic effect (1 nM): 0.37%
- inhibition of SARS-CoV-2 cytopathic effect (8.33 nM): 2.1%
- inhibition of SARS-CoV-2 cytopathic effect (100 nM): 0.96%
- inhibition of SARS-CoV-2 cytopathic effect (833.33 nM): -0.65%
- inhibition of SARS-CoV-2 cytopathic effect (10000 nM): -0.5%

SMILES: Oc1ccc(Cl)c2c1CCC2 [chlorindanol]
- inhibition of SARS-CoV-2 cytopathic effect (1 nM): 1.21%
- inhibition of SARS-CoV-2 cytopathic effect (8.33 nM): -1.76%
- inhibition of SARS-CoV-2 cytopathic effect (100 nM): -1.84%
- inhibition of SARS-CoV-2 cytopathic effect (833.33 nM): -1.95%
- inhibition of SARS-CoV-2 cytopathic effect (10000 nM): 4.12%

SMILES: CCC(=O)[C@@]1(C)[C@H](C)C[C@H]2[C@@H]3CCC4=CC(=O)C=C[C@]4(C)[C@H]3[C@@H](O)C[C@@]21C [rimexolone]
- inhibition of SARS-CoV-2 cytopathic effect (1 nM): -1.78%
- inhibition of SARS-CoV-2 cytopathic effect (8.33 nM): -0.66%
- inhibition of SARS-CoV-2 cytopathic effect (100 nM): -2.92%
- inhibition of SARS-CoV-2 cytopathic effect (833.33 nM): 0.22%
- inhibition of SARS-CoV-2 cytopathic effect (10000 nM): -2.54%

SMILES: C=C[C@H]1CN2CC[C@H]1C[C@@H]2[C@@H](O)c1ccnc2ccc(OC)cc12 [quinidine]
- inhibition of SARS-CoV-2 cytopathic effect (1 nM): -8.54%
- inhibition of SARS-CoV-2 cytopathic effect (8.33 nM): -5.1%
- inhibition of SARS-CoV-2 cytopathic effect (100 nM): -8.19%
- inhibition of SARS-CoV-2 cytopathic effect (833.33 nM): -4.54%
- inhibition of SARS-CoV-2 cytopathic effect (10000 nM): -4.21%

SMILES: Cc1cccc(C)c1NC(=O)c1ccccc1C(=O)O [ftaxilide]
- inhibition of SARS-CoV-2 cytopathic effect (1 nM): -0.49%
- inhibition of SARS-CoV-2 cytopathic effect (8.33 nM): 0.92%
- inhibition of SARS-CoV-2 cytopathic effect (100 nM): -1.2%
- inhibition of SARS-CoV-2 cytopathic effect (833.33 nM): 0.63%
- inhibition of SARS-CoV-2 cytopathic effect (10000 nM): 1.39%

SMILES: CNc1ccc([N+](=O)[O-])cc1-n1cnc(-c2ccc(C(F)(F)F)cc2)c1
- inhibition of SARS-CoV-2 cytopathic effect (1 nM): 1.34%
- inhibition of SARS-CoV-2 cytopathic effect (8.33 nM): 1.42%
- inhibition of SARS-CoV-2 cytopathic effect (100 nM): 0.62%
- inhibition of SARS-CoV-2 cytopathic effect (833.33 nM): 1.02%
- inhibition of SARS-CoV-2 cytopathic effect (10000 nM): -0.19%

SMILES: CC(C)CN(C[C@@H](OP(=O)(O)O)[C@H](Cc1ccccc1)NC(=O)O[C@H]1CCOC1)S(=O)(=O)c1ccc(N)cc1 [fosamprenavir]
- inhibition of SARS-CoV-2 cytopathic effect (1 nM): -0.69%
- inhibition of SARS-CoV-2 cytopathic effect (8.33 nM): 0.83%
- inhibition of SARS-CoV-2 cytopathic effect (100 nM): 0.76%
- inhibition of SARS-CoV-2 cytopathic effect (833.33 nM): -0.52%
- inhibition of SARS-CoV-2 cytopathic effect (10000 nM): -2.55%
